This is an account of results in PubChem BioAssay AID651640 (Broad Institute, 2012).

Each structure is given as a SMILES string. Values joined by “and” are separate entries in the source; they are usually repeats but may differ in a detail not shown here. Equal entries are not always repeated. Hit rate of the full screen: of about 350,000 compounds, about 6,000 (1.7%) were called active. Roughly 5% stayed inconclusive and do not appear here. No stated cut-off is given here; in the data, active means CPE inhibition above about 20% (passing the limit was not always enough); inconclusive means no clear call, values can overlap the other calls; tested in BHK-21 cells. The entries come from a sample that favours actives as a whole. A structure can be active in one record and inactive in another.

The assay can be described thus: inhibitors of DENV2 cytopathic effect, primary screen, cell-based, plate reader, single concentration (AID 651640).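 Further: 0% = median of neutral control wells and 100% = median of positive control wells.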 The following applies: DENV2-infected cells, cytopathic effect rescue, at 9.99 µM, stronger effect = higher value. A general note: Cytopathic effects are the visible damage that an infection or toxin causes in cultured cells.
On to `Cc1ccc(C(=O)C(=S)N2CCOCC2)cc1`, for which the CPE inhibition is 41.4% (active).

As for `CN(C)C(=O)CCc1ccc2c3c([nH]c2c1)[C@]1(CCC2CCCC2)[C@@H](C(=O)N2CCOCC2)C[C@H](CC(=O)NCc2ccco2)C(=O)N1CC3`, the CPE inhibition is -10.7% (inactive).

Regarding `C[C@H](CO)N1C[C@H](C)[C@@H](CN(C)CC2CC2)OCCCC[C@H](C)Oc2ccc(NC(=O)Cc3ccccc3)cc2C1=O`, the CPE inhibition was 57.8% (active).

`CCOC(=O)C1(Cc2ccccc2C)CCCN(C(=O)CCc2c(C)noc2C)C1` (stereo not given): the CPE inhibition is 49.6% (active).

In the case of `C[C@@H]1CN([C@H](C)CO)C(=O)Cc2cc(NC(=O)Cc3ccccc3)ccc2O[C@H]1CN(C)S(=O)(=O)c1cccs1`, the CPE inhibition was 1.69% (inactive).

On to `O=C(O)/C=C/c1ccc(OCCCF)cc1`, for which the CPE inhibition is -4.88% (inactive).

On to `C[C@H](CO)N1C[C@H](C)[C@@H](CN(C)Cc2ccc(Oc3ccccc3)cc2)Oc2cc(-c3ccncc3)ccc2S1(=O)=O`, for which the CPE inhibition is -22.7% (inactive).

In the case of `CCCN1C(=O)c2[nH]nc(-c3ccccc3)c2C1c1ccccc1` (stereo not given), the CPE inhibition was 1.19% (inactive).

Take `C[C@H]1CN([C@@H](C)CO)C(=O)Cc2cc(NC(=O)Nc3cccc4ccccc34)ccc2O[C@H]1CN(C)CC1CC1`: the CPE inhibition was 2.69% (inactive).

Take `COCC(=O)N(C)C[C@@H]1Oc2cc(C#CCC(C)C)ccc2S(=O)(=O)N([C@@H](C)CO)C[C@@H]1C`: the CPE inhibition was -6.44% (inactive).

Consider `CCS(=O)(=O)Nc1ccc2c(c1)C(=O)N(C)[C@H]1CC[C@@H](CC(=O)N3CCCCC3)O[C@H]1CO2`, for which the CPE inhibition is -4.09% (inactive).

Regarding `CC1CC(C)(C)NC(=S)N1CCC(=O)N1CCN(Cc2ccccc2)CC1` (stereo not given), the CPE inhibition was 16.6% (inactive).

`C[C@@H]1CN([C@@H](C)CO)C(=O)c2cc(NC(=O)Cc3ccccc3)ccc2O[C@H]1CN(C)CC1CC1`: the CPE inhibition is 31.5% (active).

Consider `O=C(Cc1ccncc1)N[C@H]1CC[C@H](CCn2cc(-c3ccccc3F)nn2)O[C@@H]1CO`, for which the CPE inhibition was -5% (inactive).

On to `Cc1cccc(Oc2c([N+](=O)[O-])c(=O)n(C)c3ccccc23)c1`, for which the CPE inhibition was -2.07% (inactive).

`C[C@H](CO)N1C[C@H](C)[C@H](CN(C)Cc2cccc(C(=O)O)c2)Oc2ncc(-c3ccccc3F)cc2C1=O`: the CPE inhibition was 5.26% (inactive).

In the case of `C[C@H]1CN([C@@H](C)CO)C(=O)c2cccc(NC(=O)c3ccncc3)c2O[C@@H]1CN(C)C`, the CPE inhibition is -3.46% (inactive).

Turning to `CO[C@H]1CN(C)C(=O)c2ccc(NC(=O)C3CC3)cc2OC[C@H](C)N(Cc2ccncc2)C[C@@H]1C`, the CPE inhibition was -0.282% (inactive).

With `CC(C)NC(=O)Nc1cccc2c1O[C@@H](CN(C)Cc1ccc(C(=O)O)cc1)[C@@H](C)CN([C@H](C)CO)C2=O`, the CPE inhibition was -5.2% (inactive).

Take `CCOC(=O)c1cccc(NC(=O)CN2C(=O)C3CC=CCC3C2=O)c1` (stereo not given): the CPE inhibition was 76% (active).

Take `CN1c2ccc(Br)cc2[C@@H]2[C@@H](CCN2C(=O)Cc2ccccc2)[C@@H]1CO`: the CPE inhibition was 0.742% (inactive).

On to `C[C@H](CO)N1C[C@H](C)[C@H](CN(C)S(C)(=O)=O)Oc2ccc(NC(=O)c3ccncc3)cc2CC1=O`, for which the CPE inhibition is -1.49% (inactive).

Take `CCC(CC)COC(=O)C1=C(C)NC(=O)NC1c1ccc([N+](=O)[O-])cc1` (stereo not given): the CPE inhibition was 4.17% (inactive).

As to `N#C[C@@H]1[C@H](c2ccccc2-c2ccc(F)cc2)[C@@H](CO)N1c1ncc(-c2ccccc2)s1`, the CPE inhibition was 0.494% (inactive).

Take `CCC(=O)Nc1ccc2c(c1)C(=O)N(C)C[C@H](OC)[C@H](C)CN(CCC(F)(F)F)[C@H](C)CO2`: the CPE inhibition is -10.4% (inactive).

`COCCNC(=O)CSc1nc(N)c(NC(=O)c2ccco2)c(=O)[nH]1`: the CPE inhibition was 96.9% (active).

As to `CO[C@@H]1CN(C)C(=O)c2cc(NC(=O)c3cnccn3)ccc2OC[C@@H](C)N(CC2CC2)C[C@H]1C`, the CPE inhibition is -5.97% (inactive).

As for `O=C(C[C@@H]1C[C@@H]2c3cc(NS(=O)(=O)c4ccccc4)ccc3O[C@@H]2[C@@H](CO)O1)NC1CCCCC1`, the CPE inhibition was 9.22% (inactive).

Take `CC(C)CC#Cc1ccc([C@@H]2[C@@H](CO)N3C(=O)CN(C(=O)c4cnccn4)C[C@@H]23)cc1`: the CPE inhibition is -1.01% (inactive).

For `CCCC#Cc1ccc([C@@H]2[C@@H](C#N)N(C(=O)C3CCCC3)[C@@H]2CO)cc1`, the CPE inhibition was -5.75% (inactive).

As for `CCOC(=O)[C@H]1[C@H]2COc3ccccc3[C@@H]2N2C(=O)CN(Cc3ccccc3)C(=O)[C@@]12C`, the CPE inhibition is 95% (active).

Take `COc1ccc2c3c([nH]c2c1)[C@@H](CO)N(Cc1cccc(F)c1)CC31CN(CC2CC2)C1`: the CPE inhibition is 2.63% (inactive).

For the compound `COc1ccccc1NC(=O)N[C@H]1C=C[C@H](CC(=O)N[C@@H](C)c2ccccc2)O[C@H]1CO`, the CPE inhibition is 4.39% (inactive).

Consider `COc1ccc2c3c([nH]c2c1)[C@@H](CO)N(C(=O)C1CC1)CC31CCN(Cc2nccs2)CC1`, for which the CPE inhibition was 25.2% (active).

Turning to `O=C(NCc1cc(C(F)(F)F)cc(C(F)(F)F)c1)C1CC(c2cccc(F)c2)=NO1` (stereo not given), the CPE inhibition was 23.7% (active).

Regarding `CCc1ccc(C(=O)CSc2nnc(C)c(=O)[nH]2)cc1`, the CPE inhibition was -2.63% (inactive).

Regarding `CCS(=O)(=O)N1[C@H](CO)[C@@H](c2ccccc2)C12CN(C(=O)C1CCC1)C2`, the CPE inhibition is -6.37% (inactive).

In the case of `CCCNC(=O)Nc1ccc2c(c1)OC[C@H](C)N(Cc1ccccc1)C[C@H](C)[C@H](OC)CN(C)C2=O`, the CPE inhibition is 14.2% (inactive).

As for `C[C@@H]1CCCCO[C@@H](CN(C)C(=O)CCC(F)(F)F)[C@@H](C)CN([C@H](C)CO)C(=O)c2cc(NC(=O)CCC(F)(F)F)ccc2O1`, the CPE inhibition is 4.89% (inactive).

`CCOC(=O)N1CCN(Cc2nc3cc(NC(=O)CC)ccc3n2CC)CC1`: the CPE inhibition is 38.6% (active).

`C[C@H]1CN([C@@H](C)CO)C(=O)c2cccc(NC(=O)c3cnccn3)c2O[C@@H]1CN(C)Cc1ccc(Oc2ccccc2)cc1`: the CPE inhibition was 2.15% (inactive).

For `O=C(C[C@H]1CC[C@H]2[C@@H](COC[C@@H](O)CN2C(=O)c2ccc3c(c2)OCO3)O1)NC1Cc2ccccc2C1`, the CPE inhibition was 32.6% (active).

`COc1ccccc1CCNC(=O)CN1C(=O)NC2(CCCC2)C1=O`: the CPE inhibition is -7.14% (inactive).

For the compound `O=C(C[C@@H]1C=C[C@@H](NC(=O)c2ccccn2)[C@@H](CO)O1)NCc1cc(F)cc(F)c1`, the CPE inhibition is -1.09% (inactive).

`CC=Cc1ccc2n(c1=O)C[C@@H]1[C@@H](CO)[C@H](C(=O)N3CCCCC3)[C@H]2N1C(=O)C1CCC1` (mixture of isomers): the CPE inhibition was 1.43% (inactive).

Take `CCC(=O)N1CCCCN2[C@H](C1)[C@@H](c1ccc(/C=C/c3ccccc3)cc1)[C@@H]2CO`: the CPE inhibition was -4.84% (inactive).

Regarding `O=C1CC2(CCN(C(=O)COc3ccc(F)cc3)CC2)Oc2ccccc21`, the CPE inhibition is 29.9% (active).

Turning to `O=C(c1cccnc1)N1CC[C@H]2[C@H](CO)Nc3ccc(-c4ccc(F)cc4)cc3[C@H]21`, the CPE inhibition was 1.83% (inactive).

Regarding `O=C(C1CCCC1)N1[C@H](CO)[C@@H](c2ccccc2)C12CN(CCC(F)(F)F)C2`, the CPE inhibition was -3.05% (inactive).

Consider `C[C@H](CO)N1C[C@H](C)[C@@H](CN(C)S(=O)(=O)c2ccccc2)OCCCC[C@H](C)Oc2ccc(NC(=O)NC3CCCCC3)cc2C1=O`, for which the CPE inhibition was -3.62% (inactive).

As to `CO[C@@H](CN(C)C(=O)c1ccc2c(c1)OCO2)[C@@H](C)CN([C@H](C)CO)S(=O)(=O)c1ccccc1`, the CPE inhibition is -3.46% (inactive).

On to `CCCCc1nc2cc(C(=O)N3CCCCC3CCO)ccc2o1` (stereo not given), for which the CPE inhibition was 6.93% (inactive).

On to `CN1OC[C@@H]2CN(C(=O)C(C)(C)C)[C@H](c3ccc(-n4ccnc4)cc3)C[C@@H]21`, for which the CPE inhibition was -4.59% (inactive).

On to `CO[C@H]1CN(C)C(=O)c2ccc(NS(=O)(=O)c3cn(C)cn3)cc2OC[C@H](C)N(C)C[C@H]1C`, for which the CPE inhibition was -10.1% (inactive).

Consider `COC(=O)[C@]12C[C@H](CC(=O)NCc3ccc(C)o3)C(=O)N(CCC3=CCCCC3)C1=C[C@H](C(C)(C)C)O[C@@H]2C`, for which the CPE inhibition is 13.9% (inactive).

With `CCc1nc2c(OCCOc3ccccc3)cccn2c1N(C)C(=O)c1ccc(OC)cc1`, the CPE inhibition was -6.78% (inactive).

As for `COc1ccc(CCC(=O)N2CCN(S(=O)(=O)c3ccc(OC)cc3)CC2)cc1`, the CPE inhibition is -8.26% (inactive).

As to `CC(C)NC(=O)Nc1ccc2c(c1)C(=O)N([C@H](C)CO)C[C@@H](C)[C@@H](CN(C)C(=O)c1ccncc1)OCCCC[C@H](C)O2`, the CPE inhibition was -1.8% (inactive).

For `C[C@@H]1CN([C@H](C)CO)C(=O)c2cccc(NC(=O)C3CC3)c2O[C@@H]1CN(C)C(=O)Nc1ccccc1`, the CPE inhibition is 8.03% (inactive).

As for `Cc1ccc(CCN2CC(C(=O)NCCc3ccccc3)CC2=O)cc1` (stereo not given), the CPE inhibition is 34.2% (active).

For the compound `Cc1noc(C)c1S(=O)(=O)Nc1ccc2c(c1)C(=O)N([C@@H](C)CO)C[C@@H](C)[C@@H](CN(C)C)O2`, the CPE inhibition is 1.2% (inactive).

As to `C[C@H]1CN([C@@H](C)CO)C(=O)c2cccc(NC(=O)Nc3ccccc3)c2O[C@@H]1CN(C)S(=O)(=O)c1ccc(F)cc1`, the CPE inhibition was 13.7% (inactive).

`Cn1cnc(S(=O)(=O)N2C[C@@H]3N[C@H](C2)C3c2ccc(-c3ccccc3F)cc2)c1` (stereo not given in full): the CPE inhibition was 72.2% (active) and -4.36% (inactive).

`CCC(C(=O)NC(C)(C)C)n1c(-c2ccccc2)nc2ccccc21` (stereo not given): the CPE inhibition is -20.3% (inactive).

With `C[C@@H]1CN([C@@H](C)CO)C(=O)Cc2cc(NC(=O)CCCCCC(=O)Nc3ccccc3N)ccc2O[C@H]1CN(C)Cc1ccc(Cl)c(Cl)c1`, the CPE inhibition is 35.5% (active).

For the compound `CCCNC(=O)N1[C@@H]2CNC[C@H]1C2c1ccc(-c2ccccc2)cc1` (stereo not given in full), the CPE inhibition is -5.46% (inactive) and 6.08% (inactive).

As for `FC(F)(F)c1ccc(-c2cccc3c2C2CC3CCN2Cc2ccccc2)cc1` (stereo not given), the CPE inhibition is -4.78% (inactive).

Turning to `COc1ccc(CNC(=O)C2CC(c3ccc(C(F)(F)F)cc3)=NO2)cc1` (stereo not given), the CPE inhibition is 87.8% (active).

As for `O=C(CN1CCOCC1)N1CCCCN2[C@@H](CO)[C@H](c3ccc(-c4ccccc4)cc3)[C@@H]2C1`, the CPE inhibition is -4.15% (inactive).

Regarding `COCCNC(=O)C[C@H]1CC[C@@H]2[C@H](COc3ccc(NC(=O)Nc4cccc(F)c4)cc3C(=O)N2C)O1`, the CPE inhibition was -0.175% (inactive).
